# Experimental data as given in PubChem BioAssay AID778 (Sanford-Burnham Center for Chemical Genomics, 2007).
# In all, about 96,000 compounds went through this assay and about 20,000 (21%) were called active. Only a sample is shown. A number with no mark means an inactive call.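 Rule for the calls: active = CYP2C19 inhibition above a set limit at 5 µM in the primary screen (cut at about 50% in these data); inactive = the rest.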
# Biological target: Cytochrome P450 2C19 (Homo sapiens) (UniProt P33261)
# Sequence (P33261 whole entry, looked up): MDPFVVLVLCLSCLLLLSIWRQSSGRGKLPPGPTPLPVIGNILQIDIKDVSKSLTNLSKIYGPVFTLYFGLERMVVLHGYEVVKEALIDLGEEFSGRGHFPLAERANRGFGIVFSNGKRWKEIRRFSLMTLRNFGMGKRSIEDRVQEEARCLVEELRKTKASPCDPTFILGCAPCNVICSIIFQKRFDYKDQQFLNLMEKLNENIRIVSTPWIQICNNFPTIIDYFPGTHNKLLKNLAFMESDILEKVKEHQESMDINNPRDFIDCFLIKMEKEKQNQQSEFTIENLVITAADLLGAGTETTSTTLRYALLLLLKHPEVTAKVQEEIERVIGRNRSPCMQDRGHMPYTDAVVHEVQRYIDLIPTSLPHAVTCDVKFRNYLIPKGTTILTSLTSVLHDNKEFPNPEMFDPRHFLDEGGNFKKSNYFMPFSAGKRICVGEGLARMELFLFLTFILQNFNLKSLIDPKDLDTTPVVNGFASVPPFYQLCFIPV
# Test: blockers of cytochrome P450 2C19 activity – biochemical, luminescence, ADME assay, primary screen (AID 778);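 note: plate controls were negative control wells for no effect and 2.5 mM tranylcypromine positive control for full effect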
# Details: CYP2C19 Supersomes, luciferin-H EGE luminescence, 30 min; at 5 µM; active compounds read high
row,Structure (SMILES),inhibition
1,CCOC(=O)Nc1ccc(NC(=O)OCC)cc1,-15.6%
2,O=C1/C(=C\Nc2ccccc2)CCN1c1ncccn1,7.1%
3,O=C1c2ccccc2-c2ncnc3c(N4CCOCC4)cc(N4CCOCC4)c1c23,29.6%
4,Cc1ccc(-n2ncc3c(N4CCN(c5ccc(F)cc5)CC4)ncnc32)c(C)c1,-22.2%
5,Cc1cc([N+](=O)[O-])c(N2CCC[C@@H]2C(=O)O)c([N+](=O)[O-])c1,-5.1%
6,CC(C)(C)C(=O)c1cnc(Nc2ccccc2)s1,36.7%
7,CSc1sc(C)cc1C1C(C#N)=C(N)N(c2cccnc2)C2=C1C(=O)CCC2 (centres undefined),29.4%
8,Cc1ccc(Cc2cncc(O)c2)cc1S(=O)(=O)O,1.6%
9,COc1ccc2[nH]c(C)c(CCN(Cc3cccs3)C(=S)Nc3ccccc3OC)c2c1,25.1%
10,CC(NC(=O)COc1ccccc1)C(=O)NC1=NCCS1 (centres undefined),10.5%
11,CC1CCc2c(sc3nc4n(c(=O)c23)CCS4)C1 (centres undefined),-6.7%
12,Cc1ccc(-n2c(N)c(C(=O)N3CCOCC3)sc2=S)c(C)c1,20.4%
13,CCCC(C(=O)N1CCOCC1)N1C(=O)C2C3C=CC(C3)C2C1=O (centres undefined),-3.8%
14,CCOCCCNC(=O)c1c[nH]c2cc(C)ccc2c1=O,-3.9%
15,Cc1ccc2nc(/C(C#N)=C\c3ccc(OC(=O)c4cccs4)cc3)[nH]c2c1,50.9% (active)
16,CCCCOc1ccc(C(=O)NCc2ccco2)cc1,20.2%
17,Cc1noc(/C=C/c2ccco2)c1S(=O)(=O)N1CCC(C(=O)N2CCc3ccccc32)CC1,24.1%
18,Cc1ccc(C)c(NS(=O)(=O)c2cc(Br)cnc2N)c1,61.5% (active)
19,CCOC(=O)N1CCN(C(=O)CNC(=O)Cc2ccc(Cl)cc2)CC1,5.9%
20,CC(CCc1ccccc1)NC(=O)c1ccc(Br)o1 (centres undefined),57.2% (active)
21,CC(C)c1nc(-c2ccccn2)no1,-3.1%
22,O=C(CN1CCSCC1)N/N=C/c1ccc(F)cc1F,3.1%
23,O=S1(=O)C=C(SCCN2CCCC2)c2ccccc21,28.3%
24,COc1ccc(C)c(Cn2c(-c3nonc3N)nc3ccccc32)c1,18.5%
25,CCOC(=O)N1CCN(Cc2oc(CO)cc(=O)c2O)CC1,5.4%
26,COc1ccc(Cn2nnc3c(=O)[nH]c(C4CCN(C(=O)c5ccccc5Cl)CC4)nc32)cc1,57.2% (active)

row,Structure (SMILES),inhibition
1,O=C(c1ccco1)N(Cc1nc2ccccc2c(=O)[nH]1)C1CCCC1,7.2%
2,CC(=O)Nc1ccc(S(=O)(=O)Nc2ccc(N3CCOCC3)c(F)c2)cc1,93.5% (active)
3,ONC(=Nc1ccc(Cl)cc1)c1ccccc1Cl,84.3% (active)
4,C=CCn1c(SCC(=O)/C(C#N)=C(\C)N)nc2sc(C)c(C)c2c1=O,6.6%
5,N#C/C(=C\c1ccccc1)c1n[nH]c(Cn2cncn2)n1,23.3%
6,Cc1nn(-c2ccccc2)c2c1C(=O)NC(=O)C(C)(C)C2,28%
7,O=C1CCCCC(=O)c2ccccc2N1,12.2%
8,O=C(Cc1ncc(C(F)(F)F)cc1Cl)Nc1cccc(Br)c1,55.7% (active)
9,COC(=O)C1C(=O)c2c([nH]c(C(=O)OCCSC)c2C)CC1C (centres undefined),10.1%
10,Cn1c(=O)cc(SCC(=O)N2CCN(C(=O)c3ccco3)CC2)c2ccccc21,-17%
11,O=C(Nn1cc(C(=O)N2CCN(c3ccccc3F)CC2)c2ccccc2c1=O)c1cnccn1,9.8%
12,NC(=O)CSc1oc(-c2cccs2)nc1S(=O)(=O)c1ccccc1,79.2% (active)
13,COc1ccc(C(=O)NCc2cn3ccccc3n2)cc1,1.2%
14,Cc1nc2ccc(C(=O)N3CCSCC3)cc2s1,-5.2%
15,CCN(CCCNC(=O)C1CCN(S(=O)(=O)c2cnc[nH]2)CC1)c1ccccc1,70.9% (active)
16,CCOc1ccc(Nc2oc(Cc3ccccc3)nc2C#N)cc1,30.6%
17,CC(=O)Nc1cccc(-c2cnc3ccccc3n2)c1,14.9%
18,COc1ccc(NC(=O)COC(=O)Cn2c(C)nc3ccccc32)cc1OC,-0.3%
19,CCOc1ccccc1N=C1NC(=O)CS1,-12.1%
20,COc1ccccc1-c1nnc(SCC(=O)Nc2cc(C)on2)o1,-7.2%
21,Cc1ccc(S(=O)(=O)N2CCCC2CO)cc1 (centres undefined),18.4%
22,Cc1cc(C)nc(SCc2ccccc2C#N)n1,50.2% (active)
23,CCOC(=O)CCP(=O)(O)C(O)(c1ccccc1)c1ccccc1,-0.4%
24,CCOc1ccc(C(C)C)cc1S(=O)(=O)n1nc(C)cc1C,73.6% (active)
25,CCOC(=O)c1ccc(-c2ccc(C(=O)Nc3cccnc3)o2)cc1,14.1%
26,CCN(CC)C(=O)CSc1nnc(-c2cccc(OC)c2)o1,26.3%

row,Structure (SMILES),inhibition
1,CCn1c(SCC(=O)Nc2cc(C)ccc2C)nnc1-c1cnccn1,71.7% (active)
2,CCOC(=O)c1sc(/N=C/Nc2nc(C)c(C(=O)OCC)s2)nc1C,7.2%
3,COc1ccc(NC(=O)c2cccc(NC(=O)c3ccco3)c2)c(OC)c1,15.1%
4,Cc1cc(OC(=O)c2ccc(Cl)cc2)cc(=O)n1C,-5.3%
5,Cc1[nH]c(=O)c(C(=O)/C=C/c2ccccc2)c2c1CCCC2,80.5% (active)
6,COc1ccc(NC(=O)C(CC(C)C)NS(=O)(=O)c2ccc3c(c2)CCN3C(C)=O)cc1OC (centres undefined),31.2%
7,COc1cc(OC)c(NC(=O)c2ccc(Br)o2)cc1Cl,79.4% (active)
8,CCCCCOC(=O)c1ccc(N2C(=O)C3C4C=CC(C4)C3C2=O)cc1 (centres undefined),-13.5%
9,CN1CCN(S(=O)(=O)c2ccc(N3CCN(S(=O)(=O)c4cccs4)CC3)nc2)CC1,-25.5%
10,CCN1C(=O)CS/C1=N\c1nccs1,19%
11,Cc1ccc(NC(=S)NC(NC(=O)Cc2cccc3ccccc23)C(Cl)(Cl)Cl)cc1 (centres undefined),49.5%
12,Cc1c(C)c2cc3c4c(oc3c(C)c2oc1=O)CCCC4,-0.1%
13,CCCc1ccc(-c2c(C)sc(NC(=O)c3ccnn3C)c2C#N)cc1,23.9%
14,O=C(CSc1nc(-c2ccco2)cc(C(F)(F)F)n1)N1CCc2ccccc2C1,42.7%
15,N#Cc1nc(Cc2cccc3ccccc23)oc1NCc1ccc2c(c1)OCO2,48.7%
16,O=C(O)C1CCCN1S(=O)(=O)c1ccc2c(c1)CCC2 (centres undefined),-10.4%
17,CCOC(=O)N1CCN(C(=O)CSc2nnc(-c3c[nH]c4ccccc34)n2CCOC)CC1,4.5%
18,Cc1ccc(C(=O)N2CCN(C3CCCCC3)CC2)s1,52.8% (active)
19,O=C(OC1CCOC1=O)c1ccc(-c2nc3ccccc3s2)s1 (centres undefined),11.3%
20,O=C(OCC(O)C(O)COC(=O)c1ccccc1)c1ccccc1 (centres undefined),83.5% (active)
21,CC/C(C)=N/Nc1nc2sc3c(c2c(=O)[nH]1)CC(C)(C)OC3,36.9%
22,CCCC1CC(C)(C(=O)Cn2[nH]c(=O)ccc2=O)OC1=O (centres undefined),0.3%
23,CCN1CCN(Cc2c(O)ccc3c(=O)c(-c4ccc(OC)c(OC)c4)c(C(F)(F)F)oc23)CC1,12%
24,Cc1ccccc1-c1nc(CS(=O)(=O)CC(=O)N2CCc3ccccc3C2)c(C)o1,69.4% (active)
25,COC(=O)c1[nH]c2ccc(Br)cc2c1NC(=O)Oc1ccccc1,7.3%
26,Cc1cc(NCc2ccco2)n2c(nc3ccccc32)c1C#N,0.2%

row,Structure (SMILES),inhibition
1,c1n[nH]c(NCc2ccc3c(c2)OCO3)n1,-7.6%
2,COc1ccc(C(=O)Nc2ccc(S(=O)(=O)NC(C)C)cc2)cc1,42.9%
3,Cc1ccc2nc(NC(=O)C3CCN(S(=O)(=O)c4ccc5c(c4)oc(=O)n5C)CC3)sc2c1,6.1%
4,C=CCn1c(Cn2nnc3ccccc32)nnc1SCC(=O)N/N=C/c1cc(Br)cc(OC)c1O,22.7%
5,O=C1N=C(N2CCCC2)S/C1=C\c1cccc(Br)c1,58.2% (active)
6,O=C(NCCN1C(=O)C2C3C=CC(C3)C2C1=O)Nc1ccccn1 (centres undefined),-10.2%
7,O=C(CN1CCN(c2ccccn2)CC1)NCc1cccs1,34.7%
8,COc1ccc(N2C(=O)C3CCCN3C2c2cccc(OC)c2)cc1 (centres undefined),30.1%
9,COC(=O)CNC(=O)c1ccc2c(c1)S(=O)(=O)c1ccccc1C2=O,-4.3%
10,Cn1nc(C(F)(F)F)c2cc(NC(=O)OCC(C)(C)C)sc21,34.6%
11,O=C(Nc1cc(-c2nn(CC(=O)N3CCCCC3)c(=O)c3ccccc23)ccc1N1CCOCC1)c1ccc(Cl)cc1,7.3%
12,Clc1ccc(Cl)c(Oc2ccc(Oc3nc(Cl)ccc3Cl)cc2)n1,-4.8%
13,CCN(CC(=O)NC1CCS(=O)(=O)C1)c1nc(-c2cccnc2)nc2ccccc12 (centres undefined),4.6%
14,CC1CCCC(NC(=O)CSc2nccn2C)C1C (centres undefined),97.2% (active)
15,Cc1ccsc1C(=O)OCC(=O)c1cc2ccccc2o1,44.1%
16,O=C(Oc1ccccc1)c1ccc2nccnc2c1,20.3%
17,CCC1C(C#N)=C(SC)NC2=C1C(=O)CC(C)(C)C2 (centres undefined),12.7%
18,CCN(CC)Cc1c(C(=O)OC)nnn1-c1nonc1N,4.8%
19,CCCCOc1ccc(Cl)cc1CSc1nncn1N,86.7% (active)
20,CCOc1ccccc1C1NC(=O)NC(C)=C1C(=O)OCc1ccco1 (centres undefined),16.1%
21,N#CC(=C1CCCC1)c1nc(-c2ccc(Cl)cc2)cs1,43.3%
22,COc1ccc(C2CC(=O)n3c(nc4ccccc43)S2)cc1OC (centres undefined),11.9%
23,O=S(=O)(O)CCN1CCOCC1,2.1%
24,Cc1nc(SCC(=O)Nc2cc(C)on2)c2c3c(sc2n1)CCCC3,7%
25,Cc1ccn2cc(-c3nonc3C)cc2c1,50.1% (active)
26,CCN1CCN(C(=O)/C=C\C(=O)O)CC1,-10.4%
